The source of these data is PubChem BioAssay AID1578 (Sanford-Burnham Center for Chemical Genomics, 2009).

Several values for one entry are separate records, joined by “and”; a condition that tells them apart may be missing. Equal entries are not always repeated. Among all 290,000 compounds or so, about 3,000 (1%) were called active. The sample holds actives, similar compounds and a random draw of the others, so the mix is not that of the screen. Cut-off read from the data, not from the text of the source: active = inhibition mostly above about 36% (no sharp cut-off); inactive = mostly below about 34%.

The assay in a line: NOD1 signaling inhibitors, primary screen, cell-based, luminescence, uHTS (AID 1578).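 Note: HEK-293T reporter cells stimulated with the NOD1 agonist gamma-tri-DAP.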 As to conditions: NOD1-driven NF-kB luciferase reporter cells, at 4 µM, stronger effect = higher value. A general note: In a reporter assay the amount or activity of a reporter protein is the signal.
As to `CNCC(C)c1ccccc1` (centres undefined), the inhibition (in general, the relative decrease from the control value, in per cent) was -8.7% (inactive).

On to `Cc1cccn2c(NCC3CCCO3)c(C(C)C)nc12` (centres undefined), for which the inhibition was 2.9% (inactive).

With `CC12CC[C@H]3[C@@H](CCC4(O)C[C@H](O)CCC34/C=N/NC(=O)c3ccccc3O)C1(O)CCC2C1=CC(=O)OC1` (some centres undefined), the inhibition is 4.5% (inactive). The value for `COc1ccc(CNCCc2c(C)[nH]c3ccc(OC(F)(F)F)cc23)c(OC)c1` was 5.5% (inactive); that for `Cc1nc2cc(C(F)(F)F)ccc2n1C1CCN(Cc2nnnn2Cc2cccs2)CC1` was -21.1% (inactive); that for `Cn1c(O)c(C=Nc2ccccc2-c2ccccc2)c(=O)n(C)c1=O` was -12.2% (inactive). Regarding `Cc1nn(Cc2ccccc2Cl)c(Cl)c1C(=O)OCC(=O)NCc1ccco1`, the inhibition was 2.8% (inactive). Take `O=C(/C=C/c1ccccc1)NCCc1cnc[nH]1`: the inhibition is 32.6% (active). Consider `CCOc1ccc(-n2c(O)c(N=Nc3ccc([N+](=O)[O-])cc3)c(=O)[nH]c2=O)cc1`, for which the inhibition is -17.8% (inactive).

As to `S=C(NCCc1ccccc1)NCCc1cnc[nH]1`, the inhibition is 0.7% (inactive). On to `OC(CN1CCC(c2c[nH]c3ccccc23)CC1)C(F)(F)F` (centres undefined), for which the inhibition was 1.1% (inactive). For `c1ccc(-c2nc(N3CCOCC3)s[n+]2-c2ccccc2)cc1` the value was -49.7% (inactive); for `Cc1nc2cc(C(F)(F)F)ccc2n1C1CCN(Cc2nnnn2CCc2ccccc2)CC1`, -27.2% (inactive); for `CN1CCN(/N=C/c2c[nH]c3ccccc23)CC1`, -2.1% (inactive). As for `O=C(C1CCCN(S(=O)(=O)c2cccc3nsnc23)C1)N1CCC2(CC1)OCCO2` (centres undefined), the inhibition was -9.3% (inactive). `CCc1ccccc1NC(=O)N1C[C@H]2C[C@@H](C1)c1cccc(=O)n1C2`: the inhibition is 54.5% (active). As to `O=[N+]([O-])c1ccccc1CNCCc1c[nH]c2ccccc12`, the inhibition is -15.3% (inactive).

As to `O=C1CC(c2ccccc2)CC(O)=C1C=NCCN1CCN(C(=O)Cc2ccccc2)CC1` (centres undefined), the inhibition was 8.5% (inactive). The value for `CC1CCC(C(C)C)C(OC(=O)COC(=O)c2ccccc2N)C1` (centres undefined) was 79.2% (active); that for `O=C(NCc1ccccc1)c1cccn(Cc2ccccc2)c1=O` was 2.3% (inactive); that for `O=[N+]([O-])c1ccc(NC2CCCC2)c2ccncc12` was 40.7% (inactive). The value for `O=C(Nc1ccc(Cl)cc1C(=O)c1ccccc1)c1ccc(Br)o1` was 37.5% (inactive); that for `COc1cccc(C(=O)C2CN(C)CC2c2ccc(Cl)cc2)c1` (centres undefined) was -33.4% (inactive).

For the compound `Cc1csc(=N)n1Cc1ccccc1`, the inhibition is -19.9% (inactive). Consider `Cc1c(N=Nc2c(O)n(-c3ccc(Br)cc3)c(=O)[nH]c2=O)c(=O)n(-c2ccccc2)n1C`, for which the inhibition is -1.1% (inactive). For `CN(C)CC1Oc2ccccc2OC1(O)c1ccccc1` (centres undefined) the value was 56.4% (active). Consider `CNc1ccc2oc(C[C@H]3O[C@@]4(CC[C@H]3C)O[C@H]([C@H](C)C(=O)c3ccc[nH]3)[C@H](C)C[C@H]4C)nc2c1C(=O)O`, for which the inhibition was 76.2% (active). The value for `COc1ccccc1NC(=O)N1C[C@@H]2C[C@@H](C1)c1cccc(=O)n1C2` was -34.3% (inactive). Regarding `CCOc1ccccc1Oc1coc2cc(OC(=O)N(C)C)ccc2c1=O`, the inhibition is 0.4% (inactive). The value for `O=C1CN(C(=O)CN2CCCCC2)C(c2ccccc2)c2cc(Br)ccc2N1` (centres undefined) was -24.1% (inactive); that for `Cc1ccc(-n2c(O)c(/C=N/N3CCCCCC3)c(=O)[nH]c2=O)cc1C` was 1.1% (inactive); that for `O=C(Cc1ccccc1)N1CCN(Cc2cccc(Br)c2)CC1` was 0.2% (inactive). As to `CN1CC(C(=O)c2ccc(Cl)cc2)C(c2ccccc2F)C1` (centres undefined), the inhibition was -15.7% (inactive). Regarding `Cn1cnnc1Sc1cc(N2CCNCC2)ccc1[N+](=O)[O-]`, the inhibition was -17.2% (inactive). Regarding `Cc1nc2cc(C(F)(F)F)ccc2n1C1CCN(Cc2nnnn2Cc2ccc3c(c2)OCO3)CC1`, the inhibition was 62.6% (active). The value for `CC(=O)N1N=C2C3CCN(CC3)C2C1c1ccc(C)cc1` (centres undefined) was -23.8% (inactive); that for `Cc1cccnc1-n1c(-c2ccco2)nc2ccccc2c1=O` was -8.5% (inactive); that for `O=c1cccc2n1CC1CC2CN(Cc2c(F)cccc2Cl)C1` (centres undefined) was -7.2% (inactive). For `C[C@H]1O[C@@H](O[C@H]2[C@@H](O)C[C@H](O[C@H]3[C@@H](O)C[C@H](O[C@H]4CC[C@@]5(C)[C@H](CC[C@@H]6[C@@H]5CC[C@]5(C)[C@@H](C7=CC(=O)OC7)CC[C@]65O)C4)O[C@@H]3C)O[C@@H]2C)C[C@H](O)[C@@H]1O` the value was 105% (active). Turning to `CN(C)c1ccc(C(=O)N/N=C/C23CC[C@@H](O)CC2(O)CC[C@@H]2[C@@H]3CCC3(C)C(C4=CC(=O)OC4)CCC23O)cc1` (some centres undefined), the inhibition is 45% (active). Regarding `CCCCCn1c(=O)c(C(=O)Nc2ccccn2)c(O)c2ccccc21`, the inhibition is -4.7% (inactive).

`CC12CC[C@H]3[C@@H](CCC4(O)C[C@H](O)CCC34/C=N/NC(=O)Cc3ccccc3)C1(O)CCC2C1=CC(=O)OC1` (some centres undefined): the inhibition is -7% (inactive). The value for `COc1cc2c(cc1OC)[C@@H]1C(=O)c3ccc4c(c3O[C@@H]1CO2)C[C@H](C(C)C)O4` was 58.9% (active).

In the case of `COC(=O)C1=Nc2ccccc2/C1=C\c1c(O)n(-c2ccc(OC)cc2)c(=O)[nH]c1=O`, the inhibition is 9.9% (inactive). The value for `CN1CCC2(O)OCCCC2C1` (centres undefined) was 4.3% (inactive). The value for `CC(C)(C)C(=O)c1cn(CC(=O)NCc2ccco2)c2ccccc12` was -39.1% (inactive). For `Cc1c(N)c(C)c([N+](=O)[O-])c(C)c1[N+](=O)[O-]` the value was 69.5% (active); for `CCOC(=O)c1[nH]ncc1CN1CCCC(C(=O)c2cccc(Cl)c2)C1` (centres undefined), -5.2% (inactive); for `Cc1cc(C=C2C(=O)NC(=O)NC2=O)c(C)n1-c1ccc2c(c1)OCO2`, 55.3% (inactive). `O=C(Nc1ccncc1)c1cccn(Cc2ccccc2)c1=O`: the inhibition was 33.5% (active). For `Cc1ccc2c(c1)C1CN(C)CCC1N2C(=S)Nc1cccnc1` (centres undefined) the value was -34% (inactive). The value for `Cc1cccc(NP(=O)(Oc2ccccc2)Oc2ccccc2)c1C` was -22.3% (inactive); that for `COC(=O)C1CN(C#N)N(c2ccc(Cl)cc2)C12c1ccccc1-c1ccccc12` (centres undefined) was -10.3% (inactive). On to `O=c1cccc2n1CC1CC2CN(Cc2cccc(Cl)c2Cl)C1` (centres undefined), for which the inhibition is 63.8% (active). In the case of `COc1ccc(OC)c(NP(=O)(Oc2ccccc2)Oc2ccccc2)c1`, the inhibition was -6.6% (inactive). The value for `C=C(C=O)C[C@@H]1C[C@H](O)C2OC3C[C@]4(C)OC5/C=C\CC6OC7C(CC=CCC6OC5CCCC4OC3CC2O1)OC1CC2OC3CC(=O)OC3C[C@@H](C)C[C@@]2(C)OC1C[C@@H]7C` (some centres undefined) was 76% (active); that for `O=C(Nc1cccc(C(F)(F)F)c1)c1cccn(Cc2ccc3c(c2)OC(F)(F)O3)c1=O` was 35.6% (inactive).

As to `CC(=NCCCN1CCOCC1)c1c(O)n(-c2ccccc2C)c(=O)[nH]c1=O`, the inhibition was -51.5% (inactive). `O=c1[nH]c(=O)n(-c2ccccc2)c(O)c1N=Nc1ccc(Br)cc1`: the inhibition is 60.1% (active). In the case of `CCOc1ccc(C2(C#N)CC[N+](C)(C)CC2)cc1`, the inhibition is -0.5% (inactive). Regarding `COc1cccc([C@@]2(O)CCCC[C@@H]2CN(C)C)c1`, the inhibition was -1.9% (inactive) and 1.4% (inactive). Regarding `COc1ccc(N=Cc2c(O)n(C)c(=O)n(C)c2=O)cc1`, the inhibition was -13.4% (inactive). The value for `COc1ccc(C(=O)N/N=C/C23CC[C@@H](O)CC2(O)CC[C@@H]2[C@@H]3CCC3(C)C(C4=CC(=O)OC4)CCC23O)cc1` (some centres undefined) was 12.5% (inactive); that for `O=C(CN1CC(c2ccccc2)CC1=O)Nc1ccc(F)cc1` (centres undefined) was -14.5% (inactive). In the case of `CC(C)=CCc1c(O)cc2c(c1O)C(=O)CC(c1ccc(O)cc1)O2` (centres undefined), the inhibition was 5.8% (inactive). On to `COC(=O)c1ccccc1NC(=O)N1C[C@@H]2C[C@@H](C1)c1cccc(=O)n1C2`, for which the inhibition was -15.8% (inactive). For `COC(=O)C[C@]1(C(=O)OC)CN(C#N)N(c2ccc(Cl)cc2)C12c1ccccc1-c1ccccc12` the value was 91.6% (active); for `CCCCn1c(O)c(/C=C2/C=CC=N2)c(=O)[nH]c1=O`, -7.3% (inactive); for `O=[N+]([O-])c1ccc(N2CCCNCC2)c2ncccc12`, -0.2% (inactive). For the compound `Cc1cc(C=C2C(=O)NC(=S)NC2=O)c(C)n1-c1ccc2c(c1)OCO2`, the inhibition was 104% (active). The value for `COCc1cc(OC(=O)N(C)C)nc2c1c(C)nn2C` was -6.7% (inactive); that for `CC(C)c1oc(=O)cc2c1[C@@H](O)[C@H]1OC(=O)[C@@]3(C)CC[C@@H](O)[C@@]2(C)C13` (some centres undefined) was -5.4% (inactive); that for `Clc1cccc(Cl)c1C1N2CCCN12` (centres undefined) was 8.1% (inactive). `Cc1cccc(C)c1NC(=O)c1cccn(Cc2ccc3c(c2)OC(F)(F)O3)c1=O`: the inhibition was 21.8% (inactive). The value for `COc1ccccc1[As](=O)(O)CC(O)COc1ccc(Cl)cc1Cl` (centres undefined) was -11% (inactive); that for `Cc1cc(/C=C2\C(=O)NC(=O)N(C)C2=O)c(C)n1-c1ccc2c(c1)OCO2` was -6.1% (inactive); that for `O=C(CN1CCCC1)Nc1ccc(Cl)cc1C(=O)c1ccccc1` was -5.6% (inactive). For the compound `COc1ccc(CCC(=O)N2C[C@H]3C[C@@H](C2)c2cccc(=O)n2C3)cc1`, the inhibition was 53.1% (active). The value for `CC(C)c1oc(=O)cc2c1[C@@H](O)[C@H]1OC(=O)[C@@]3(C)C[C@@H](O)[C@@H](O)[C@@]2(C)C13` (some centres undefined) was 96.2% (active); that for `COc1cc(C(=O)N/N=C/C23CC[C@@H](O)CC2(O)CC[C@@H]2[C@@H]3CCC3(C)C(C4=CC(=O)OC4)CCC23O)ccc1O` (some centres undefined) was -5.4% (inactive). The value for `CCOP(=O)(OCC)c1cc(C)c(O)c(C(C)(C)C)c1` was -1.1% (inactive); that for `O=c1c2ccccc2nc(-c2ccccc2)n1-c1ccccc1O` was -8.3% (inactive). Consider `CC1CCC(C(C)C)C(OC(=O)Cn2c(COc3ccccc3)[n+](C)c3ccccc32)C1` (centres undefined), for which the inhibition was -12.8% (inactive).

In the case of `Cc1ccc2c(c1)CCCN2N=O`, the inhibition was -27.4% (inactive).
